Experimental data reported in PubChem BioAssay AID628 (Vanderbilt High Throughput Screening Facility, 2007).
The campaign covered roughly 64,000 compounds. About 2,200 (3.4%) were called active.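 Rule for the calls: active = calcium fluorescence response, raw or row-and-column corrected B-score, differing from the plate sample mean either way at a set confidence level, mostly lower; inactive = the rest.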 Shown is part of a subset that was picked to be rich in actives.

The compounds below were run against Muscarinic acetylcholine receptor M1 (Rattus norvegicus) (UniProt P08482) (assay: blocks the rat M1 muscarinic receptor response to acetylcholine (AID 628)). Settings: CHO-M1 cells, Fluo-4 calcium, ACh EC80 antagonist mode; at 10 µM; hits give low values.
Sequence of Muscarinic acetylcholine receptor M1 (Rattus norvegicus) (P08482 whole entry, looked up): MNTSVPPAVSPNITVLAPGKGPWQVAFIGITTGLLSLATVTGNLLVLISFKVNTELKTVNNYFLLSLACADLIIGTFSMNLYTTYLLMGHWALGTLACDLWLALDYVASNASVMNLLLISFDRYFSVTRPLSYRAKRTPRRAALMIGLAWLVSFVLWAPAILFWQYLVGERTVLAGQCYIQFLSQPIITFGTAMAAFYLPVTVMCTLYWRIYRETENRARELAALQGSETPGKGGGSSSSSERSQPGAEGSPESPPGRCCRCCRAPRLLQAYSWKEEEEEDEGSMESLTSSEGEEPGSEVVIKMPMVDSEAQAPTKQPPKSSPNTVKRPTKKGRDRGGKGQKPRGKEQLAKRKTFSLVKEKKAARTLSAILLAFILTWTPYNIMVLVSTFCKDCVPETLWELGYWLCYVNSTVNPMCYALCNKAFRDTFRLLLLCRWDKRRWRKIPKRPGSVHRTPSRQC
In the case of `CCN1CCN(C(=O)CN(C)S(=O)(=O)c2ccc(OC)cc2)CC1`, the B-score was 0.444 (inactive).
In the case of `CCOC(=O)C1CCN(C(=O)C2CCN(S(=O)(=O)c3c(C)noc3C)CC2)CC1`, the B-score was 0.0324 (inactive).
`Cc1cc(C)cc(NC(=O)C2CCN(c3nc(C)cc(C)n3)CC2)c1` was tested, and the B-score was 0.673 (inactive).
`COc1cc(OC)c(C(=O)NC2CC(C)(C)NC(C)(C)C2)cc1OC` was tested, and the B-score was -2.14 (active).
For `CCOC(=O)Cn1c2c(c(-c3ccccc3OC)cc1=O)CCCC2`, the B-score was -0.0571 (inactive).
In the case of `CC(=C1C(=O)c2ccccc2C1=O)N1CCN(c2ccccn2)CC1`, the B-score was 0.0748 (inactive).
In the case of `O=S(=O)(c1cccc(-c2nnc(SC(F)F)n2-c2ccccc2)c1)N1CCCCC1`, the B-score was 0.56 (inactive).
With `COc1ccc(NC(C)=O)cc1NC(=O)CN1CCN(C2c3ccccc3-c3ccccc32)CC1` the B-score was 0.0245 (inactive).
In the case of `C=CCNC(=O)c1cc(-c2ccccc2O)on1`, the B-score was -0.349 (inactive).
For `CCOC(=O)c1c(NC(=O)CSc2nnc(C)c(=O)[nH]2)sc2c1CCC2`, the B-score was 0.293 (inactive).
For `O=C(OCc1ccccc1F)c1ccc2c(c1)OCCO2`, the B-score was 0.0701 (inactive).
`Cc1ccnc(SCCn2c(N(C)Cc3ccccc3)nc3c2c(=O)n(C)c(=O)n3C)n1` was tested, and the B-score was 0.589 (inactive).
With `CN(C)S(=O)(=O)c1ccc(Oc2ccc(S(=O)(=O)N(C)C)cc2)cc1` the B-score was -0.154 (inactive).
`Cc1ccccc1OCC(=O)Nc1ccc(N2CCN(C(=O)C(C)C)CC2)c(Cl)c1` was tested, and the B-score was -1.61 (inactive).
In the case of `Cc1c(NC(=O)C(C)OC(=O)c2cc3c4ccccc4n(C)c3s2)c(=O)n(-c2ccccc2)n1C` (stereo not drawn), the B-score was 0.392 (inactive).
With `CCOC(=O)CSc1nc2sc3c(c2c(=O)[nH]1)CC(C)(C)OC3` the B-score was 1.04 (inactive).
For `O=C1CCCN1CCCNc1ncnc2c1[nH]c1ccccc12`, the B-score was -0.26 (inactive).
In the case of `COc1ccccc1OCCOc1ccc(/C=N/n2cnnc2)cc1`, the B-score was -2.39 (active).
`O=C(c1cn(-c2ccccc2)nc1-c1cccnc1)N1CCCCC1` was tested, and the B-score was 0.615 (inactive).
`N#Cc1c(NC(=O)CCCN2C(=O)c3ccccc3C2=O)oc(-c2ccccc2)c1-c1ccccc1` was tested, and the B-score was 2.29 (active).
With `COC(=O)C1(S(=O)(=O)C2(C(=O)OC)CCCC2)CCCC1` the B-score was -0.00987 (inactive).
`Cc1ccc(N2CCN(S(=O)(=O)c3ccc(F)cc3)CC2)c(C)c1` was tested, and the B-score was 1.98 (active).
`Cc1ccc2c(c1)NCC(C(=O)NC1CCC(C)CC1)O2` (stereo not drawn) was tested, and the B-score was 0.906 (inactive).
`CCCc1nnc(NC(=O)CN2C(=O)c3ccccc3S2(=O)=O)s1` was tested, and the B-score was -0.485 (inactive).
`O=C(CSc1nnnn1C1CCCC1)Nc1ccc2c(c1)OCCO2` was tested, and the B-score was -1.53 (inactive).
With `Clc1ccc(Nc2nc(-c3cccs3)cs2)nc1` the B-score was -1.85 (inactive).
`CCOC(=O)C1=C(CC)Nc2ccccc2N=C1NC(=O)c1cccc(S(=O)(=O)N2CCCC2)c1` was tested, and the B-score was -3.22 (active).
With `Cc1cccc(C)c1NC(=O)N1CC=C(n2c(=O)[nH]c3ccccc32)CC1` the B-score was 0.257 (inactive).
With `O=C(CSc1nnc(-c2cccs2)n1Cc1ccco1)c1ccc2c(c1)OCO2` the B-score was 0.219 (inactive).
`COCCNC(=O)C(C#N)c1nc2ccccc2nc1N1CCN(Cc2ccc3c(c2)OCO3)CC1` (stereo not drawn) was tested, and the B-score was 0.357 (inactive).
With `CCOC(=O)c1[nH]c2ccc(OC)cc2c1NC(=O)CCN1CCN(Cc2ccccc2)CC1` the B-score was -4.59 (active).
With `Cc1ccc2oc(=O)c3cnn(CC(=O)N4CCN(c5ccccn5)CC4)c3c2c1` the B-score was 0.00225 (inactive).
For `CCN(CC)C(=O)CCC(=O)Nc1ccc(C(=O)OC)cc1`, the B-score was -0.0517 (inactive).
`CCC1(C)Cc2c(sc3nc4n(c(=O)c23)CCCS4)CO1` (stereo not drawn) was tested, and the B-score was -1.1 (active).
`Cc1ccc(C)n1-c1ccncc1` was tested, and the B-score was -0.0105 (inactive).
In the case of `CCCOc1ccc(C2c3c(oc4cc(C)c(C)cc4c3=O)C(=O)N2CCCN2CCOCC2)cc1` (stereo not drawn), the B-score was -2.07 (inactive).
`CCC(=O)c1ccc(OCC(O)CN2CCN(c3cccc(C(F)(F)F)c3)CC2)cc1` (stereo not drawn) was tested, and the B-score was -3.03 (active).
With `Cc1ccc(-c2noc(CCC(N)=O)n2)cc1` the B-score was 0.182 (inactive).
`CCOC(=O)c1cccc(NC(=O)C2CCCN(S(=O)(=O)c3cnc[nH]3)C2)c1` (stereo not drawn) was tested, and the B-score was 0.994 (inactive).
`CCCCCCOC(=O)NCC(O)c1ccccc1` (stereo not drawn) was tested, and the B-score was 0.126 (inactive).
For `O=C(CN1C(=O)CSc2ncccc21)N1CCOCC1`, the B-score was -0.0388 (inactive).
With `O=C(CCN1C(=O)c2ccccc2C1=O)Nc1ccncc1` the B-score was -0.0156 (inactive).
For `Cc1nc2ccccc2c2oc(C(=O)NCC3CCCO3)cc12` (stereo not drawn), the B-score was 0.0181 (inactive).
In the case of `CCc1nnc(NC(=O)CCC(=O)O)s1`, the B-score was 0.852 (inactive).
With `O=C(NCCCCO)C(F)(F)C(F)(F)C(F)(F)C(=O)NCCCCO` the B-score was 0.234 (inactive).
`CCOc1cc(C)c(Cl)cc1S(=O)(=O)n1nnc2ccccc21` was tested, and the B-score was 0.583 (inactive).
`CN(CC(=O)NC1CCCCC1)S(=O)(=O)c1cccc2cccnc12` was tested, and the B-score was -0.865 (inactive).
In the case of `C=CCn1c(=S)[nH]c2nc3c(cc2c1=O)COC(C)(C)C3`, the B-score was -2.69 (active).
In the case of `C=CCn1c2ccccc2c2nnc(SC(CC)C(=O)Nc3nc(C)c(C(=O)OCC)s3)nc21` (stereo not drawn), the B-score was 0.9 (inactive).
For `COc1ccc(CSc2nc(N3CCOCC3)c3c(c2C#N)CC(C)(C)OC3)cc1`, the B-score was 0.045 (inactive).
In the case of `CN(C)CCSc1nc(N)c2c3c(sc2n1)COC(C)(C)C3`, the B-score was 0.0678 (inactive).
For `CCOc1ccccc1C(=O)NCCCn1ccnc1`, the B-score was -0.947 (active).
With `CC(C)Oc1ccc(C2NC(=O)NC2=O)cc1` (stereo not drawn) the B-score was -0.129 (inactive).
For `c1ccc2c(c1)OCC(CNc1ncnc3nc[nH]c13)O2` (stereo not drawn), the B-score was -5.49 (active).
For `CCS(=O)(=O)N1CCC(C(=O)N2CCN(c3ccccc3)CC2)CC1`, the B-score was -0.14 (inactive).
With `CCN1CCN(c2c(Cl)cccc2NC(=O)c2ccc(Br)o2)CC1` the B-score was -6.97 (active).
`O=C(CSc1nnc2scc(-c3ccc(F)cc3)n12)NCc1ccco1` was tested, and the B-score was -0.509 (inactive).
`CCOC(=O)Nc1ccc2c(c1)N(C(=O)CN1CCN3CCCC3C1)c1ccccc1CC2` (stereo not drawn) was tested, and the B-score was -4.22 (active).
`Cc1nc2ccccc2c2oc(C(=O)NCCCN3CCC(C)CC3)cc12` was tested, and the B-score was -6.51 (active).
In the case of `O=C(c1cccs1)N1CCCC(c2nc(-c3ccc(F)cc3)no2)C1` (stereo not drawn), the B-score was -1.27 (inactive).
In the case of `CCCc1[nH]nc2c1C(c1c(C)nn(-c3ccccc3)c1Cl)C(C#N)=C(N)O2` (stereo not drawn), the B-score was -0.557 (inactive).
In the case of `CC(=O)c1c(N)n(C)c(=O)n(C)c1=O`, the B-score was 0.343 (inactive).
`Cc1c(CN2CCC(C)CC2)c(=O)n(-c2ccccc2)n1C` was tested, and the B-score was 0.549 (inactive).
For `CCOC(=O)C1CCCN(Cc2nc(N)nc(Nc3ccc(C)cc3)n2)C1` (stereo not drawn), the B-score was -0.238 (inactive).
For `CCN(c1ccc2c(c1)OCO2)S(=O)(=O)c1cc(Br)cc2c1N(C(=O)C1CC1)CC2`, the B-score was -0.598 (inactive).
For `Cc1[nH]c2ccccc2c1C(=O)CSCC(=O)O`, the B-score was -0.627 (inactive).
In the case of `N#CCCN1CCN(S(=O)(=O)c2ccc(S(=O)(=O)NC3CC3)cc2)CC1`, the B-score was -0.837 (inactive).
In the case of `CCOc1ccc(CN(Cc2ccco2)C(c2cccs2)c2nnnn2C(C)(C)C)cc1` (stereo not drawn), the B-score was -0.0188 (inactive).
For `CCCCOc1ccc(C(C)(O)CCN2CCOCC2)cc1` (stereo not drawn), the B-score was -1.77 (active).
`CC(C)(C)OC(=O)c1c(N)n(CCCN2CCCC2=O)c2nc3ccccc3nc12` was tested, and the B-score was -1.12 (inactive).
In the case of `Cc1cc(N2C(=O)C(=O)/C(=C(/O)c3ccc(Cl)cc3)C2c2cccc(Br)c2)no1` (stereo not drawn), the B-score was 0.0445 (inactive).
In the case of `CCOC(=O)Cn1c(N)c(C(=O)OC)sc1=S`, the B-score was 0.106 (inactive).
In the case of `CC(C)(C)NC(=O)C(c1ccco1)N(Cc1ccc2c(c1)OCO2)C(=O)Cn1nnc2ccccc21` (stereo not drawn), the B-score was -0.446 (inactive).
With `Cc1ccc(OCC(O)CN2CCN(CC(O)COc3ccc(C)cc3Cl)CC2)c(Cl)c1` (stereo not drawn) the B-score was 0.987 (inactive).
In the case of `COC(=O)NC1(C(F)(F)F)NC(=O)N(C2CCCCC2)C1=O` (stereo not drawn), the B-score was -0.0429 (inactive).
With `CCOC(=O)c1c(NC(=O)CSc2nnc(CN3CCOCC3)n2C)sc2c1CCCC2` the B-score was -2.5 (active).
`CC(C)(C)n1nnc(CCc2nnn(C(C)(C)C)n2)n1` was tested, and the B-score was 0.866 (inactive).
With `O=C(O)c1ccc(-n2cccc2)cc1O` the B-score was -0.249 (inactive).
With `CCOC(=O)C(C(=O)OCC)C(C#N)c1ccccc1` (stereo not drawn) the B-score was 0.000361 (inactive).
For `COC(=O)CNC(=O)c1ccc2c(c1)S(=O)(=O)c1ccccc1C2=O`, the B-score was -0.0488 (inactive).
With `Cn1c(=O)[nH]c(=O)c2c1nc(N1CCCCCC1)n2CC(=O)c1ccccc1` the B-score was 0.41 (inactive).
With `O=C(CC(NCCN1CCOCC1)C(=O)O)Nc1cccc(Cl)c1` (stereo not drawn) the B-score was -0.31 (inactive).
`CCOc1ccccc1C1C(C(=O)OC)=CN(C)C=C1C(=O)OC` was tested, and the B-score was 0.428 (inactive).
For `CCOc1ccc(-c2nnn(CC(=O)N3CCN(c4ccc(OC)cc4)CC3)n2)cc1OCC`, the B-score was 0.00223 (inactive).
`COC(=O)C(C)Sc1ccc2nnc(-c3cccc(F)c3)n2n1` (stereo not drawn) was tested, and the B-score was -0.0277 (inactive).
In the case of `CC(=O)c1c(N2CCOCC2)nc(=S)n(-c2cc(C)ccc2C)c1C`, the B-score was -0.429 (inactive).
In the case of `CCOC(=O)c1c(-c2ccc(C)cc2C)csc1NC(=O)CSc1nnnn1C`, the B-score was -1.47 (active).
`O=C(COc1ccc(Cl)cc1)Nc1ccccc1CO` was tested, and the B-score was 0.609 (inactive).
For `CCOC(=O)c1[nH]c2ccc(OC)cc2c1NC(=O)N1CCOCC1`, the B-score was 0.577 (inactive).
`CCN(CCCCOC(=O)c1ccc(OC)c(OC)c1)C(C)Cc1ccc(OC)cc1` (stereo not drawn) was tested, and the B-score was -14.7 (active).
`Cn1c(=O)c2c(nc(OCc3cccnc3)n2Cc2ccccc2)n(C)c1=O` was tested, and the B-score was -0.0901 (inactive).
For `CCc1ccc(N2CC(C(=O)NC3=NCCS3)CC2=O)cc1` (stereo not drawn), the B-score was -0.382 (inactive).
For `CC1(C)Cc2c(sc3nc4n(c(=N)c23)CCCCC4)CO1`, the B-score was -2.66 (active).
`COCCn1c(SCC(=O)Nc2cc(Cl)ccc2OC)nc2c(c1=O)SC(C)C2` (stereo not drawn) was tested, and the B-score was -2.72 (active).
`Cn1cc(S(=O)(=O)N2CCC(Cc3ccccc3)CC2)c(=O)n(C)c1=O` was tested, and the B-score was 1.21 (inactive).
For `COc1ccccc1N1CCN(C(=O)c2ccc(S(=O)(=O)N3CCCCC3)cc2)CC1`, the B-score was -1.54 (inactive).
With `O=C(CN(c1ccc2c(c1)OCCO2)S(=O)(=O)c1ccccc1)Nc1ccc2c(c1)OCO2` the B-score was 0.461 (inactive).
`COc1ccccc1N=C1SC(C)CN1C(=O)C1CCC1` (stereo not drawn) was tested, and the B-score was 0.0033 (inactive).
